Results as given in PubChem BioAssay AID489018 (Southern Research Specialized Biocontainment Screening …, 2010).
The campaign covered roughly 2,300 compounds. About 350 (15%) were called active. The rule behind the calls is not given here. These entries were drawn from the full list. Results with a measured potency or affinity are listed apart.

assay: HepG2 cell cytotoxicity, dose response, cytotoxicity control for non-replicating M. tuberculosis project (AID 489018); conditions: series mostly up to 20 µM;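 note: HepG2 human liver cells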

SMILES | outcome
CCCCCCOC(=O)C(C#N)c1nc2ccccc2nc1N1CCN(CC)CC1 (stereo not drawn) | inactive
CCCNC(=O)NC(=O)COc1ccc(-c2ccc(C#N)cc2)cc1 | inactive
Cc1cccc(OC(=O)c2ccc3nccnc3c2)c1 | inactive
O=C1CC(=O)CC(c2ccccc2)C1 | inactive
CCOC(=O)CN1NC2(CCCC(C)C2)NC1=S (stereo not drawn) | inactive
CCOC(=O)COc1ccc2c(=O)c(-c3ccccc3)coc2c1 | inactive
O=C(N/N=C/c1ccc(OC(=O)c2cccs2)cc1)c1ccccn1 | inactive
CN(/N=C/c1ccc([N+](=O)[O-])o1)c1ccccc1 | inactive
O=c1oc(-c2ccccc2[N+](=O)[O-])nc2ccccc12 | inactive
Nc1nc2ccccc2n1CCOc1ccc(Br)cc1 | inactive
Cc1c(C(=O)NNC(=O)c2csc(N3CCOCC3)n2)oc2ccccc12 | inactive
O=C(N/N=C/C=C/c1cccc([N+](=O)[O-])c1)c1ccncc1 | inactive
O=C(Nc1nccs1)c1cc2cc(Cl)ccc2oc1=O | inactive
CCCCCn1nnc2c(=O)oc3ccccc3c21 | inactive
Cc1cc(=O)[nH]c(-n2nc(C)cc2C)n1 | inactive
O=C(Nc1ccc(-c2nc3ccccc3c(=O)o2)cc1)c1ccco1 | inactive
Cc1cc(OCCOCCNCc2ccccc2)ccc1C(C)C | inactive
CC(C)Oc1ccc(CNC(=O)Oc2ccccc2)cc1 | inactive
COc1ccc(C(O)CNc2ccc(C)cc2)cc1 (stereo not drawn) | inactive
COc1ccc(C(C)NC(=O)CCc2ccccc2)cc1 (stereo not drawn) | inactive
Cn1c(CNc2ccccc2O)nc2ccccc21 | inactive
CCCCN1CCC(O)(c2ccccc2)C(C(=O)c2ccccc2)C1 (stereo not drawn) | inactive
O=C(Nc1ccccc1F)c1ccc([N+](=O)[O-])s1 | inactive
CCOc1ccc(OCc2ccc(C(=O)OCc3ccccn3)o2)cc1 | inactive
Cc1ccc(-c2nc3ccccn3c2Nc2ccccc2)o1 | inactive
CCc1ccc(NC(=O)C(=O)NNC(=O)c2cccc(OC)c2)cc1 | inactive
Cc1ccc(NCCC(=O)c2cccs2)cc1 | inactive

SMILES | outcome
CC1(C(=O)OCC(=O)Nc2nnc(-c3ccccc3)o2)CC1(Cl)Cl (stereo not drawn) | inactive
O=C(COc1ccc(Cl)cc1)Nc1ccc(Cl)cn1 | inactive
Cn1c(=O)c(Oc2ccc(Cl)cc2)c(O)c2ccccc21 | inactive
Cc1ccccc1OCCNc1cc(N2CC(C)NC(C)C2)ccc1[N+](=O)[O-] (stereo not drawn) | inactive
CC1CCCN(CCCOc2ccc([N+](=O)[O-])cc2)C1 (stereo not drawn) | inactive
CCOc1ccc(-c2cc(CCCC(=O)NCCC(C)C)no2)cc1 | inactive
Cc1ccc(C2=N/C(=C\c3cccnc3)C(=O)O2)cc1 | inactive
O=C1OC(/C=C/c2ccccc2)=NC/1=C\c1cccnc1 | inactive
COc1ccc(-c2cc(=O)oc(-c3cccc(C)c3)n2)cc1 | inactive
O=C(CCC1CCCC1)Nc1ccc(Br)cn1 | inactive
Cc1cc(C)n(-c2nc(NCCCO)c3c4c(sc3n2)CCCC4)n1 | inactive
CCOC(=O)c1sc2nc(CSc3ccccc3)nc(NCCN(C)C)c2c1C | inactive
CC1=C/C(=N\OS(=O)(=O)c2ccccc2)C(C)=CC1=O | inactive
O=C1CSC(=S)N1Cc1cccnc1 | inactive
O=C(OCn1nnc2ccccc2c1=O)c1ccc(Br)o1 | inactive
COc1cccc(C(=O)OCn2nnc3ccccc3c2=O)c1OC | inactive
O=[N+]([O-])c1ccc(-c2nc3ccc([N+](=O)[O-])cc3[nH]2)cc1 | inactive
c1ccc(-c2nc3c(ccc4ccccc43)[nH]2)nc1 | inactive
CCOC(=O)CNCCC(=O)c1ccc(Br)cc1 | inactive
COc1cc(OC)c2c(OC)cccc2n1 | inactive
CCN1CCN(c2ccc(S(=O)(=O)N3CCCCC3)cc2NC(=O)c2ccc([N+](=O)[O-])s2)CC1 | inactive
C/C(=N/NC(=O)c1cc2ccccc2cc1O)C1C(=O)c2ccccc2C1=O | inactive
CCN(CC)c1ccc2cc(C(=O)NCc3ccc(F)cc3)c(=N)oc2c1 | inactive
COCCSc1nnc(NC(=O)CCS(=O)(=O)Cc2ccccc2)s1 | inactive
CCC(C)n1nnc2c(=O)oc3ccccc3c21 (stereo not drawn) | inactive
O=C(Nc1ncc([N+](=O)[O-])s1)c1cccs1 | inactive
